Measurements: PubChem BioAssay (EPA / NIEHS)
Results filed as inconclusive are left out. Calls of active or inactive are those of the source. How the source made its calls: active means hit-call score of the fitted dose curve at least 0.9, where 1 is the maximum; inconclusive means response in the unintended direction; inactive means score below 0.9.

How the values were obtained:
[1] = molecular target: Androgen receptor (Homo sapiens) (UniProt P10275); assay: ATG_AR_TRANS: Attagene TRANS-FACTORIAL HepG2 Assay for human Androgen Receptor (AR) (AID 2282973); conditions: HepG2 Attagene TRANS-FACTORIAL AR reporter transcription
Sequence of Androgen receptor (Homo sapiens) (P10275 whole entry, looked up, the tested form may be a part): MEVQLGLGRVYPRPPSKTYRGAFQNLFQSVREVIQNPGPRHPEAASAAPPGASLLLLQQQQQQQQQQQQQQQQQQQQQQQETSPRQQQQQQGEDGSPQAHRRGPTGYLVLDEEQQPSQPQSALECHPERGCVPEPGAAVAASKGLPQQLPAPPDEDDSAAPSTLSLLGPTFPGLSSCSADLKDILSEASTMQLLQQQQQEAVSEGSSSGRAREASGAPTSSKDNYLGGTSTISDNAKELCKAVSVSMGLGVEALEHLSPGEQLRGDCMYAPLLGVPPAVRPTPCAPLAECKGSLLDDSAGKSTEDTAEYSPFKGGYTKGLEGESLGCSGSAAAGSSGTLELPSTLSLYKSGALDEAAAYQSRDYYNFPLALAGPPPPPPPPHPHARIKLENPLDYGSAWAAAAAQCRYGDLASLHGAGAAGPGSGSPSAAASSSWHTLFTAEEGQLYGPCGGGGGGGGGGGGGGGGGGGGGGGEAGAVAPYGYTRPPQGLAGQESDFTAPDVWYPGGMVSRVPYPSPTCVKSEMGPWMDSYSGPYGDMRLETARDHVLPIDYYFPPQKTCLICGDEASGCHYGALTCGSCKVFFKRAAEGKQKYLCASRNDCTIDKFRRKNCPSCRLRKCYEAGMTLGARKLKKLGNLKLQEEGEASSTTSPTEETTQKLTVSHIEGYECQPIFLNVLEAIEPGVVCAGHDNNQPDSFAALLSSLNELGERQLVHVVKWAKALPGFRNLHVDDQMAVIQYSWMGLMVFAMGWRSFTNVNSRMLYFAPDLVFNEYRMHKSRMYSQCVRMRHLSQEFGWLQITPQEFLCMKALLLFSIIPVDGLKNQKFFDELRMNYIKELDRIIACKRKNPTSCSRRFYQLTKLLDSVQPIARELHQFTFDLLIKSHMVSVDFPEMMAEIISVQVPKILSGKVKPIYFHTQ
Procedure, shortened: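 Chimeric nuclear receptor–Gal4 activity was assessed in human HepG2 hepatocytes after 24 h chemical dosing. Induced reporter mRNA was detected via labelled RT-PCR fragments on capillary electrophoresis, and gain of signal was analysed against DMSO.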

[2] = molecular target: human Acetylcholinesterase (AChE), ACHE (gene 43) (UniProt P22303); assay: NVS_ENZ_hAChE: NovaScreen (NVS) Enzymatic Assay for human Acetylcholinesterase (AChE) (AID 2283129)
Procedure, shortened: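 Cell-free colorimetric enzyme-activity assay; compounds read 0.33 hour after dosing, loss of signal vs DMSO baseline. Primary screen in duplicate at 25 uM single concentration, with active compounds retested in concentration series.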

[3] = test system: rat Monoamine Oxidase, MAO-A, Central (MAOAC), gene 29253; assay: NVS_ENZ_rMAOAC: NovaScreen (NVS) Enzymatic Assay for rat Monoamine Oxidase, MAO-A, Central (MAOAC) (AID 2283243);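 further: potency refers to inhibition seen as signal drop below DMSO baseline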
Procedure, shortened: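 Inhibition of rat brain-derived MAO-A was read by scintillation counting after 1.5 h exposure. Compounds screened first at 25 uM in duplicate, then in dose series if active.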

[4] = molecular target: rat Oxytocin Receptor (OXT), Oxtr (gene 25342) (UniProt P70536); assay: NVS_GPCR_rOXT: NovaScreen (NVS) G Protein-Coupled Receptor Assay for rat Oxytocin Receptor (OXT) (AID 2283330)
Sequence of rat Oxytocin Receptor (OXT), Oxtr (gene 25342) (P70536 whole entry, looked up): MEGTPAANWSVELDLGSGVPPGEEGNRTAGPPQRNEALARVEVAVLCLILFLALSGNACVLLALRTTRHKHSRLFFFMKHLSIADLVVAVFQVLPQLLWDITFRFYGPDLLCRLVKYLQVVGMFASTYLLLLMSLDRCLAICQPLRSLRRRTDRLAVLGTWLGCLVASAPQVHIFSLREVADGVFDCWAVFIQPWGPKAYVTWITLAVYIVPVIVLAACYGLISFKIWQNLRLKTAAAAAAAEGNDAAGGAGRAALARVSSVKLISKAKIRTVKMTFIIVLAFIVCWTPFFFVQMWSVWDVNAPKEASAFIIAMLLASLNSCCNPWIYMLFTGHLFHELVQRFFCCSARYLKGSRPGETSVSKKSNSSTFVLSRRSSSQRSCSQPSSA
Procedure, shortened: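 Radioligand displacement on rat uterine membranes, 1 h incubation, filter-based scintillation counting. Chemicals were screened in duplicate at 25 uM, and those passing threshold were retested in concentration-response up to 50 uM. Loss of binding was fitted versus DMSO.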

[5] = molecular target: human Fibroblast Growth Factor Receptor 1 (FGFR1), FGFR1 (gene 2260) (UniProt P11362); assay: NVS_ENZ_hFGFR1: NovaScreen (NVS) Enzymatic Assay for human Fibroblast Growth Factor Receptor 1 (FGFR1) (AID 2283159);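 further: hits lower the signal so potencies describe inhibitors of the kinase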
Procedure, shortened: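 Cell-free recombinant kinase with fluorescent substrate, product separated by electrophoretic mobility shift; read 1 hour after dosing, loss of signal relative to DMSO. Initial screen in duplicate at 25 uM, actives followed in concentration series.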

[6] = molecular target: human Phosphatase and Tensin Homolog (PTEN), PTEN (gene 5728) (UniProt P60484); assay: NVS_ENZ_hPTEN: NovaScreen (NVS) Enzymatic Assay for human Phosphatase and Tensin Homolog (PTEN) (AID 2283203)
Sequence of human Phosphatase and Tensin Homolog (PTEN), PTEN (gene 5728) (P60484 whole entry, looked up): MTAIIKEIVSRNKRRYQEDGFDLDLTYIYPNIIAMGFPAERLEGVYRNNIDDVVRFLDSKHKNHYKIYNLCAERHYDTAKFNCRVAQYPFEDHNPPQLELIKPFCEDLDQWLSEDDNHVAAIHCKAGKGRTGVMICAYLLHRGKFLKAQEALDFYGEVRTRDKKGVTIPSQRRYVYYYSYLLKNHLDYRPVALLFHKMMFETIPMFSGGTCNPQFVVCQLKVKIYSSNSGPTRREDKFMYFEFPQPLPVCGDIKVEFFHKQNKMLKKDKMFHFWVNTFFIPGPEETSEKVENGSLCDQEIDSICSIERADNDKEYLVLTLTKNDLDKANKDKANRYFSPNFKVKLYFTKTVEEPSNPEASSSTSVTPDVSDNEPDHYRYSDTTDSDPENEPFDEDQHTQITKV
Procedure, shortened: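 Cell-free recombinant human PTEN with fluorescent substrate; product separated by electrophoretic mobility shift and read by fluorescence 1 h after dosing. Primary screen in duplicate at 25 uM, actives followed in concentration series versus DMSO.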

[7] = molecular target: human Matrix Metalloproteinase-1 (MMP1), MMP1 (gene 4312) (UniProt P03956); assay: NVS_ENZ_hMMP1: NovaScreen (NVS) Enzymatic Assay for human Matrix Metalloproteinase-1 (MMP1) (AID 2283181)
Procedure, shortened: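 Human MMP1 enzyme activity measured by fluorescence 1 h after dosing, cell-free, with a specific substrate. Screened in duplicate at 25 uM; hits (e.g. 30% inhibition) run in concentration-response up to 50 uM; loss of signal versus DMSO.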

[8] = molecular target: human p21 Activated Kinase 4 (PAK4), PAK4 (gene 10298) (UniProt O96013); assay: NVS_ENZ_hPAK4: NovaScreen (NVS) Enzymatic Assay for human p21 Activated Kinase 4 (PAK4) (AID 2283189)
Sequence of human p21 Activated Kinase 4 (PAK4), PAK4 (gene 10298) (O96013 whole entry, looked up): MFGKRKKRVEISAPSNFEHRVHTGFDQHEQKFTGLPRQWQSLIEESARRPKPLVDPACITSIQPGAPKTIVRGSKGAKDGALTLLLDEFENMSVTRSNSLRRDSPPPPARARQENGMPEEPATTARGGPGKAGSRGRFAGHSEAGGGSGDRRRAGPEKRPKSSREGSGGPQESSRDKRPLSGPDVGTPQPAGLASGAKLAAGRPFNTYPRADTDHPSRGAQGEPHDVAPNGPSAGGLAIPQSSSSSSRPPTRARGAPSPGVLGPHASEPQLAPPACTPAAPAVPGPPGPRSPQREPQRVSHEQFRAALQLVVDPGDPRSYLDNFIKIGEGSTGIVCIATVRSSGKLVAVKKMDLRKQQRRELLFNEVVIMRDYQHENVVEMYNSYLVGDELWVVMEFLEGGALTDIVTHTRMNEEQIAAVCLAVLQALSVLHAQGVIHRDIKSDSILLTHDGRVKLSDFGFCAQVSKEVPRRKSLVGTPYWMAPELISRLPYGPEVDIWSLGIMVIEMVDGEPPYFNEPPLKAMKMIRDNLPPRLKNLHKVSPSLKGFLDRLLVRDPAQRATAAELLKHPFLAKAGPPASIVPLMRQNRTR
Procedure, shortened: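 Cell-free recombinant human PAK4 activity assay; fluorescent substrate and product separated by electrophoretic mobility shift, read 1 h after dosing. Initially tested in duplicate at 25 uM, relative to DMSO baseline.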

[9] = molecular target: rat Monoamine Oxidase, MAO-B, Peripheral (MAOBP), Maob (gene 25750) (UniProt P19643); assay: NVS_ENZ_rMAOBP: NovaScreen (NVS) Enzymatic Assay for rat Monoamine Oxidase, MAO-B, Peripheral (MAOBP) (AID 2283242)
Sequence of rat Monoamine Oxidase, MAO-B, Peripheral (MAOBP), Maob (gene 25750) (P19643 whole entry, looked up): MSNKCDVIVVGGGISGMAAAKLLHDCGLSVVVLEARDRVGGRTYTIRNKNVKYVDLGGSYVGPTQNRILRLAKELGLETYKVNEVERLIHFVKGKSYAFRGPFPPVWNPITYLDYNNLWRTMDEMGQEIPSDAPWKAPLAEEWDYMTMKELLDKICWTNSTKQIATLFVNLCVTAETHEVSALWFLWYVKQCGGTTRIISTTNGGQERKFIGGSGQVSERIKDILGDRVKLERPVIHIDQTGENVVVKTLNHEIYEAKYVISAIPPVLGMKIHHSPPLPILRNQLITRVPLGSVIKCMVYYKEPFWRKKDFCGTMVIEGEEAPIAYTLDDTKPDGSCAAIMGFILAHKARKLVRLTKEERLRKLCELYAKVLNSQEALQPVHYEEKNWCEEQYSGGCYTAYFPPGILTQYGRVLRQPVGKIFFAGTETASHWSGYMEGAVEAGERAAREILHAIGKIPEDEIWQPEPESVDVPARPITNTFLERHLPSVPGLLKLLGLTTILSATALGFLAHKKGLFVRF

[10] = molecular target: human AMP-activated Protein Kinase, alpha 1 (AMPKa1), PRKAA1 (gene 5562) (UniProt Q13131); assay: NVS_ENZ_hAMPKa1: NovaScreen (NVS) Enzymatic Assay for human AMP-activated Protein Kinase, alpha 1 (AMPKa1) (AID 2283130)
Procedure, shortened: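 Recombinant human AMPKα1 activity was measured cell-free by fluorescent substrate conversion with electrophoretic mobility-shift separation, 1 h after dosing. Duplicate single-point screening was at 25 uM; actives (≥30% inhibition) were retested in concentration-response up to 50 uM.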

[11] = molecular target: rat Corticotropin Releasing Factor Receptor (CRF), Crhr1 (gene 58959) (UniProt P35353); assay: NVS_GPCR_rCRF: NovaScreen (NVS) G Protein-Coupled Receptor Assay for rat Corticotropin Releasing Factor Receptor (CRF) (AID 2283300)
Procedure, shortened: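 Rat cortical membranes used as receptor source in a radioligand competitive displacement binding assay; scintillation read 2 h after dosing. Primary screen run in duplicate at 25 uM; loss of signal versus DMSO baseline indicates binding.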

[12] = molecular target: human Caspase 2 (CASP2), CASP2 (gene 835) (UniProt P42575); assay: NVS_ENZ_hCASP2: NovaScreen (NVS) Enzymatic Assay for human Caspase 2 (CASP2) (AID 2283135)
Procedure, shortened: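 E. coli-expressed enzyme in a cell-free protease assay, fluorescence read 1 h after dosing. Compounds at 25 uM in duplicate, with concentration-response up to 50 uM for hits; loss of signal against DMSO baseline.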

[13] = molecular target: human Protein Tyrosine Phosphatase Receptor Type C (PTPRC), PTPRC (gene 5788) (UniProt P08575); assay: NVS_ENZ_hPTPRC: NovaScreen (NVS) Enzymatic Assay for human Protein Tyrosine Phosphatase Receptor Type C (PTPRC) (AID 2283212)
Sequence of human Protein Tyrosine Phosphatase Receptor Type C (PTPRC), PTPRC (gene 5788) (P08575 whole entry, looked up): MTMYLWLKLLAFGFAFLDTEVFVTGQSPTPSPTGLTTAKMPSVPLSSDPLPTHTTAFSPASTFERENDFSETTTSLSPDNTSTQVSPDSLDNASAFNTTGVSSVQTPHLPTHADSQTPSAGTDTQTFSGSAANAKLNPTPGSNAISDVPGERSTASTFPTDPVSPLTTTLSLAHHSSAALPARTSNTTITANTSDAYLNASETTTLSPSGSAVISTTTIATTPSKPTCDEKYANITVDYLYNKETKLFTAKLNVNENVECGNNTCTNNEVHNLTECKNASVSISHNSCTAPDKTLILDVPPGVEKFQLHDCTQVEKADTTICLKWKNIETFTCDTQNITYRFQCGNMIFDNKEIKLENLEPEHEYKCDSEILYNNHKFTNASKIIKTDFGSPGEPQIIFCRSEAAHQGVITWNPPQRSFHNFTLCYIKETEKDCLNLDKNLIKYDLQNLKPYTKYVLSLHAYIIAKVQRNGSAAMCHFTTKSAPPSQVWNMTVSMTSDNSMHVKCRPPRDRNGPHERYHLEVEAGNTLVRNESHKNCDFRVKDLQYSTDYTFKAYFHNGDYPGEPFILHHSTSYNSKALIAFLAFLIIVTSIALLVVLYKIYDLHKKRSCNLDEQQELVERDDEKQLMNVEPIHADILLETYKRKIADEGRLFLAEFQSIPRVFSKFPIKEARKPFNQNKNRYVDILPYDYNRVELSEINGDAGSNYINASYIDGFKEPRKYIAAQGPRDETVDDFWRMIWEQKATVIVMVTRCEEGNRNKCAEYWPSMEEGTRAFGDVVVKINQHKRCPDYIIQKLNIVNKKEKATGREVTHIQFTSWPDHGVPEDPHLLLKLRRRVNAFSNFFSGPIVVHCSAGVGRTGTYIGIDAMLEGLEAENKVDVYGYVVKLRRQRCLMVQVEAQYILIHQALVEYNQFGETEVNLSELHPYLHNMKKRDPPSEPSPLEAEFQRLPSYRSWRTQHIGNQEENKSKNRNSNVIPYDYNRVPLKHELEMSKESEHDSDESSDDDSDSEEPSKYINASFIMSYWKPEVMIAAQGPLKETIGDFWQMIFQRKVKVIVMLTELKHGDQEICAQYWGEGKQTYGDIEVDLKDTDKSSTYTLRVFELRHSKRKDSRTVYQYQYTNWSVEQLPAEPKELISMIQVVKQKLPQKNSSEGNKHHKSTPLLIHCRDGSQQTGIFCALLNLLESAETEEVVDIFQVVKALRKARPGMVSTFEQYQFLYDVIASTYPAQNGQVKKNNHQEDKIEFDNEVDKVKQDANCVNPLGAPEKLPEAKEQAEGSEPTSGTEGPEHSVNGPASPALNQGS
Procedure, shortened: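 Yeast-extracted human PTPRC used in a cell-free colorimetric enzyme activity read-out, 1 h after dosing. Primary screen in duplicate at 25 uM; actives rerun in concentration-response up to 50 uM, DMSO as baseline.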

[14] = molecular target: human MET Proto-Oncogene, Receptor Tyrosine Kinase (MET), MET (gene 4233) (UniProt P08581); assay: NVS_ENZ_hMet: NovaScreen (NVS) Enzymatic Assay for human MET Proto-Oncogene, Receptor Tyrosine Kinase (MET) (AID 2283180)
Procedure, shortened: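 Cell-free MET kinase assay using recombinant protein and fluorescent substrate, with mobility-shift separation; read 1 h after dosing. Primary duplicate at 25 uM; actives in singleton concentration-response to 50 uM maximum. Signal loss versus DMSO.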

[15] = molecular target: rat Monoamine Oxidase, MAO-B, Central (MAOBC), Maob (gene 25750) (UniProt P19643); assay: NVS_ENZ_rMAOBC: NovaScreen (NVS) Enzymatic Assay for rat Monoamine Oxidase, MAO-B, Central (MAOBC) (AID 2283238)
Sequence of rat Monoamine Oxidase, MAO-B, Central (MAOBC), Maob (gene 25750) (P19643 whole entry, looked up): as the sequence (P19643 whole entry, looked up) above
Procedure, shortened: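 MAO-B activity in rat brain tissue preparation, cell-free, measured radiometrically by scintillation counting 1.17 h after dosing. Screened in duplicate at 25 uM; actives then in concentration-response up to 50 uM. Loss of signal versus DMSO scored.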

[16] = molecular target: rat Acetylcholinesterase (AChE), Ache (gene 83817) (UniProt P37136); assay: NVS_ENZ_rAChE: NovaScreen (NVS) Enzymatic Assay for rat Acetylcholinesterase (AChE) (AID 2283233)
Sequence of rat Acetylcholinesterase (AChE), Ache (gene 83817) (P37136 whole entry, looked up): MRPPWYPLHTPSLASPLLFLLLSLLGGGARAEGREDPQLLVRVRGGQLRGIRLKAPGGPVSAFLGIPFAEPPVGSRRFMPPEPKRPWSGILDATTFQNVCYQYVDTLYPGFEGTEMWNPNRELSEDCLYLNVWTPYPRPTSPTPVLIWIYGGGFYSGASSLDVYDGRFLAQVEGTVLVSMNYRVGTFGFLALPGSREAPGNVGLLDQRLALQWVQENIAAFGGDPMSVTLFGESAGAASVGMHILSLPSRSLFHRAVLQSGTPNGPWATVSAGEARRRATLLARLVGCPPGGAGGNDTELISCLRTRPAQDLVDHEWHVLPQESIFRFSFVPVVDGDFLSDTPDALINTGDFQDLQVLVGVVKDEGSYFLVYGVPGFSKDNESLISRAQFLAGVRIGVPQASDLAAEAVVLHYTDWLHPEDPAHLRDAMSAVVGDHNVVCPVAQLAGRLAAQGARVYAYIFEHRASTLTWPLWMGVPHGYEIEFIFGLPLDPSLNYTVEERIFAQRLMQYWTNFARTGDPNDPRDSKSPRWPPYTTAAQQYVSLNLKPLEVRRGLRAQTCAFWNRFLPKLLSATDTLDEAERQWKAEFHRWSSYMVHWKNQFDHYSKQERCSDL
Procedure, shortened: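 Rat brain membrane acetylcholinesterase activity measured colorimetrically 0.33 h after compound addition, loss of signal relative to DMSO. Primary screen in duplicate at 25 uM; actives re-run as concentration-response with 50 uM top concentration.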

[17] = molecular target: Voltage-dependent N-type calcium channel subunit alpha-1B (Rattus norvegicus) (UniProt Q02294); assay: NVS_IC_rCaChN: NovaScreen (NVS) Ion Channel Assay for rat Calcium Channel, Type N (CaChN) (AID 2283317)

## CCCOc1sc(C(=O)N2CCC(c3cc(CN)ccc3F)CC2)c(C)c1Br
[1]
  outcome: inactive
[2]
  outcome: inactive
[3]
  AC50: 0.439 µM (active)
[4]
  AC50: 23.2 µM (active)

## CCCCCCCCN(C)CCCCCCCC
[1]
  outcome: inactive
[5]
  AC50: 36.1 µM (active)

## CCc1cccc(C)c1N(C(=O)CS(=O)(=O)O)C(C)COC (stereo not drawn)
[1]
  outcome: inactive
[6]
  outcome: inactive

## C=CCCCCCCCCCCCC
[1]
  outcome: inactive
[7]
  outcome: inactive
[8]
  outcome: inactive
[9]
  outcome: inactive

## CC/C=C\C/C=C\C/C=C\CCCCCCCC(=O)OC
[1]
  outcome: inactive
[6]
  AC50: 9.64 µM (active)

## O=C=Nc1cccc2c(N=C=O)cccc12
[1]
  outcome: inactive
[6]
  outcome: inactive

## CCN(CC)C(=S)SSC(=S)N(CC)CC
[1]
  outcome: inactive
[10]
  outcome: inactive
[11]
  outcome: inactive

## CCOc1ccc2c(c1)C(C)=CC(C)(C)N2
[1]
  outcome: inactive
[12]
  outcome: inactive
[13]
  AC50: 8.36 µM (active)
[3]
  AC50: 16.6 µM (active)

## COc1ccc(S(=O)(=O)N2C(=O)[C@@](c3ccccc3OC)(N3C[C@H](O)C[C@H]3C(=O)N(C)C)c3cc(Cl)ccc32)c(OC)c1
[1]
  outcome: inactive
[14]
  outcome: inactive
[7]
  outcome: inactive
[15]
  outcome: inactive
[9]
  outcome: inactive
[4]
  AC50: 0.0663 µM (active)

## O=Cc1ccccc1C=O
[1]
  outcome: inactive
[8]
  outcome: inactive
[13]
  AC50: 17.7 µM (active)
[16]
  outcome: inactive
[17]
  outcome: inactive

## Oc1ccc(/C=C/c2cc(O)cc(O)c2)cc1
[1]
  outcome: inactive
[3]
  AC50: 1.58 µM (active)

## O=S1(=O)CC(Cl)(Cl)C(Cl)(Cl)C1
[1]
  outcome: inactive
[16]
  AC50: 26.1 µM (active)
[3]
  outcome: inactive

## CCCCCc1ccc(O)cc1
[1]
  outcome: inactive
[3]
  AC50: 17.3 µM (active)

## CCOC(=O)C1=NN(c2ccc(Cl)cc2Cl)C(C)(C(=O)OCC)C1 (stereo not drawn)
[1]
  outcome: inactive
[6]
  outcome: inactive
